Assay outcomes as filed in PubChem BioAssay.
ELG1 DNA repair – ELG1-dependent DNA repair inhibition | AID 504467 | Potency, µM (series often up to 46.1 µM), without a hit: at the highest dose activity change, negative = inhibition, hits mostly inhibitors | 330,000 tested, 2.3% active | HEK293T ELG1-luciferase reporter, luminescence, 16 h; DNA damage induced by 5-fluorouridine; further: on the % scale 0 is the no-effect control and ±100 the full control effect; nearly all actives have a fitted effect of over 55% in size
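5-Fluorouridine DNA damage + compound/DMSO, 2,000 cells/well, 16 h, 37 °C/5% CO2. ONE-Glo, 30 min RT, luminescence. Readout = decrease in reporter signal.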
ELG1 genotox – induces genotoxicity in HEK293T cells with luciferase-tagged ELG1; HEK293T ELG1-luciferase reporter, luminescence, 16 h; Potency, µM (series often up to 46 µM), for inactives: at the highest dose activity change, positive = activation, actives largely listed as activators; 330,000 tested, 1.3% active; AID 504466; further: % of control where 0% means no effect; nearly all actives have a fitted effect of over 60% in size
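Cells (2,000/well) expressing the ELG1-luciferase fusion are dosed by pin tool and kept 16 hr at 37 °C, 5% CO2. Signal comes from ONE-Glo luciferase reagent after 30 min at room temperature.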
FLuc counter – firefly luciferase modulation, counter-screen for miR-21 project. P08659. purified FLuc, Km substrates, luminescence inhibition. Potency, µM (doses to about 57.5 µM), inactives show top-dose activity change, negative = inhibition, actives largely listed as inhibitors. 360,000 tested, 6.9% active. AID 588342;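 further: plate controls were vehicle for no effect and reference inhibitor for full effect; nearly all actives have a fitted effect of over 55% in size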
Target sequence (P08659 whole entry, looked up): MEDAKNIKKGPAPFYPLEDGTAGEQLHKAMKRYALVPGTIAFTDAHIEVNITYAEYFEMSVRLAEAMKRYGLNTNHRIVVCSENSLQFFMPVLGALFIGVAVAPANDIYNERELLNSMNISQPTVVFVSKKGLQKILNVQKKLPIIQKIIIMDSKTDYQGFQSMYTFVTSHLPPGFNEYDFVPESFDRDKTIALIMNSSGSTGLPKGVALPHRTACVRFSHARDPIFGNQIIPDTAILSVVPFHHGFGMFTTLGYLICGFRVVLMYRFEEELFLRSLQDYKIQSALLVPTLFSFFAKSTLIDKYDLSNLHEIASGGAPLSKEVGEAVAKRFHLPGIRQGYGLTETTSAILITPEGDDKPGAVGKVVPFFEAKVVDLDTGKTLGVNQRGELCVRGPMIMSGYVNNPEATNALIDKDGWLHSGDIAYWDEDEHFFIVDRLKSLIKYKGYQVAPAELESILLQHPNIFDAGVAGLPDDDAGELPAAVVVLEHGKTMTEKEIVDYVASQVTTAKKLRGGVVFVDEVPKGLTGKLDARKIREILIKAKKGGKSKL
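Purified P. pyralis luciferase, 10 nM final, with Km-level 10 uM D-luciferin and 10 uM ATP in 50 mM Tris acetate pH 7.5, 10 mM Mg acetate, 0.01% Tween-20, 0.05% BSA; 6-point qHTS titration about 60 µM downward; luminescence read.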
SMN2 splice enh – enhancers of SMN2 splice variant expression; HEK293 SMN2-luciferase splicing reporter, luminescence, 30-36 h; Potency, µM (top dose mostly 46.1 µM), for the others: top-dose activity change, positive = activation, actives largely listed as activators; 210,000 tested, 2.8% active; further: % of control where 0% means no effect; nearly all actives have a fitted effect of over 55% in size
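HEK293 cells carry an SMN2 […]–luciferase reporter in which exon 7 inclusion puts luciferase in frame. Cells were plated 10-12 h before compound addition, then incubated 30-36 h at 37C. ONE-Glo luminescence was read; sodium butyrate at 4.5 mM final served as control.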
Rab9 promoter act – activates the Rab9 promoter | Huh7 Rab9 promoter-luciferase reporter, luminescence, 24 h | Potency, µM (highest dose often 9.22 µM), for inactives: at the highest dose activation, negative = inhibition, hits mostly activators | 320,000 tested, 2.8% active | AID 485297; further: % of control where 0% means no effect; nearly all actives have a fitted effect of over 60% in size
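Steps: seed 1500 Huh7 Rab9-luc cells per well, rest 2 h at 37 °C; add compound in DMSO; incubate 24 h; add luciferase reagent, 10 min ambient; read luminescence.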
NPC1 prom act – activates the NPC1 promoter | Huh7 NPC1 promoter luciferase reporter, 24 h | 320,000 tested, 2.4% active | Potency, µM (titrated, usually from 9.22 µM), inactives show top-dose activation, most hits filed as activators; further: % of control where 0% means no effect; nearly all actives have a fitted effect of over 60% in size
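Stable NPC1-promoter luciferase Huh7 line; cpd (DMSO) 24 h, 37 °C, 5% CO2; Amplite luciferase reagent 10 min RT; luminescence readout. qHTS format.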
Numbers without * were called inactive; ? = inconclusive; . = not tested or not shown; [ ] = another dose, or the depositor's remark. Hits are enriched below; roughly 9.4% of the tested compounds scored in any of these assays. The call rests on the fitted dose curve; in most records, active means well fitted curve in the direction sought with a large enough effect; inconclusive means small, poorly fitted or top-dose-only effect, or another doubt; inactive means no such curve, though single readings can be large; an effect the other way counts as inactive or inconclusive. Potency means the concentration at half of the fitted maximal effect.

SMILES | ELG1 DNA repair | ELG1 genotox | FLuc counter | SMN2 splice enh | Rab9 promoter act | NPC1 prom act
C=C(C)CSc1nc(-c2ccccc2)cc(-c2ccc(OC)cc2)c1C#N | . | . | 3% | 0% | . | .
CNC(=O)c1ccsc1NC(=O)c1ccc2c(c1)CCCC2 | ? | 17% | 0.95µM* | 11µM* | 12% | -3%
COc1ccccc1OCCSc1nc(N)cc(N)n1 | ? | 18% | ? | ? | 7% | 5%
C=C1c2cccc(O)c2C(O)=C2C(=O)[C@@]3(O)C(O)=C(C(N)=O)C(=O)[C@@H](N(C)C)[C@@H]3[C@@H](O)[C@H]12 | . | . | . | 4%[20.6 µM] | . | .
COc1ccc(N2Cc3ccccc3C2)cc1Cl | ? | 21µM* | ? | ? | ? | 19%
CCOc1cc(N2CCOCC2)c(OCC)cc1NC(=O)c1ccc(OCc2c(C)noc2C)c(OC)c1 | 5.8µM* | -2% | -2% | 2% | -6% | -2%
C/C(=N/NC(=O)c1ccc2c(c1)OCO2)c1cccc(NC(=O)C(C)(C)C)c1 | 20% | 5% | 17µM* | 19% | 3% | -7%
O=C(CS(=O)(=O)c1ccccc1)N1CCc2ccccc21 | ? | ? | 15µM* | 14µM* | 2.5µM* | 4µM*
Cc1ccc(OCC(=O)NN=C2c3ccccc3-c3ccccc32)cc1 | -4% | 1% | 4% | -14% | 5% | -5%
CCOC(=O)CC(=O)Nc1ccc(C(=O)OCC)cc1 | 20% | 19% | -20% | -4% | 1%[1.84 µM] | 0%
COc1cc(C(=O)COC(=O)c2ccco2)cc(OC)c1OC | 16% | 11% | . | . | . | .
CCCCNC(=S)NNC(=O)c1csc(CC)c1 | 18% | 2% | -14% | 12% | 23% | 0%
CS(=O)(=O)N1CCC2(CCN(c3ccccn3)CC2)CC1 | . | . | . | 10% | . | .
CSc1ccccc1OCc1cc(C(=O)N[C@H]2CCCCNC2=O)no1 | ? | ? | 11µM* | . | 3.5µM* | 2.8µM*
Clc1ccc(-n2ncc3c(N4CCCC4)ncnc32)cc1 | ? | 0.18µM* | 0.34µM* | -75% | 0.32µM* | 0.5µM*
Cc1ccc(CNc2ccc3c(c2)ncn3C)cc1 | ? | 8.2µM* | 12µM* | 18µM* | 2µM* | 3.2µM*
Cc1ccc(/C=N/NC(=O)c2cccs2)o1 | ? | 14% | 17µM* | 9% | 2% | 16%
Cc1ccc(NC(=O)c2ccc(OCc3c(C)noc3C)cc2)cc1C | 10µM* | -8% | . | . | . | .
COCC(C)n1c(C)cc(C(=O)COC(=O)c2oc3ccccc3c2C)c1C (configuration not stated) | ? | -10% | ? | -29% | 3% | 14%
Cc1cccc2nc(CSc3ccc(Cl)cc3)cn12 | ? | ? | 9.5µM* | 11µM* | 2.2µM* | 3.2µM*
C=CCn1c(SCC(C)=O)nnc1-c1cc(-c2ccccc2)sc1N | 26µM* | -6% | -2% | -60% | -7% | -1%
CCOC(=O)c1cnc(-n2nc(C)cc2C)nc1NC1CCCC1 | ? | -9% | -1% | . | -13% | -7%
Cc1cc(NCc2ccccn2)n2nc(C)c(-c3ccccc3)c2n1 | 23µM* | -7% | ? | . | -29% | -11%
COc1cccc(Nc2nnc(SCC3CCCCO3)s2)c1 (configuration not stated) | ? | 14% | 12µM* | -28% | 10% | 29%
Clc1cccc(-c2nc3ccccn3c2Nc2ccc3c(c2)OCCO3)c1 | . | . | ? | -19% | . | .
SMILES | ELG1 DNA repair | ELG1 genotox | FLuc counter | SMN2 splice enh | Rab9 promoter act | NPC1 prom act
COc1cc(-c2nnc(SCCOc3cc(C)cc(C)c3)o2)cc(OC)c1OC | . | . | 15µM* | . | . | .
COc1cccc(Cn2cnc3c2c(=O)n(C)c(=O)n3C)c1 | . | . | 3% | -1% | . | .
Cc1ccc(NC(=O)CSc2nc3ccccc3n2CC(=O)N2CCC(C)CC2)cc1C | . | . | -13% | . | . | .
CCN=C1NN=C(c2c[nH]c3ccccc23)CS1 | ? | ? | 6µM* | . | 1.1µM* | 3.5µM*
CCc1ccc(-c2cc(C(=O)Nn3cnnc3)c3ccccc3n2)cc1 | ? | ? | 0.067µM* | ? | ? | ?
Oc1ccc(-c2nnc(SCC3CCCCC3)o2)cc1 | ? | ? | 15µM* | ? | 2.8µM* | 3.2µM*
O=C(NCc1ccccc1F)C1CCN(c2nnc(-n3cccc3)s2)CC1 | . | . | -11% | . | . | .
O=C(c1ccc(=O)n(Cc2ccccc2)n1)N1CCN(C/C=C/c2ccccc2)CC1 | 16µM* | -15% | 3% | -41% | -4% | -1%
CCc1ccc(S(=O)(=O)c2nnn3c2nc(Nc2ccc(F)cc2)c2cc(Cl)ccc23)cc1 | . | . | -2% | -9% | . | .
CCn1cnc2cc(NCc3ccncc3)ccc21 | 3% | 3% | -2%[2.3 µM] | . | -2% | -2%
Fc1cccc(Cl)c1-c1nnc2ccc3ccccc3n12 | ? | 5% | 19µM* | -51% | -8% | -8%
Cc1ccc(N2CC(=O)Nc3c(sc4nc(C)cc(C)c34)C2=O)cc1 | 23µM* | -4% | -9% | . | 2% | 1%
O=C(CNC(=O)c1ccccc1Cl)OCC(=O)N1CCc2ccccc21 | ? | ? | 13µM* | 6% | 9% | 3%
CS(=O)(=O)N1CCC2(CC1)CN(c1cccc(-c3ccccc3)c1)C2 | . | . | . | -38% | . | .
COc1ccc(NC(=S)N2CCCC(c3nc4ccc(C)cc4[nH]3)C2)c(OC)c1 (configuration not stated) | 2% | -2% | 13µM* | . | -8% | -8%
COc1ccc(-c2c/c(=N\c3nc(-c4ccccc4)c(C)s3)c3ccccc3o2)cc1O | ? | 16% | 3% | -19% | -18% | -14%
O=C(C1CCCCC1)N(Cc1cccnc1)c1nc2ccc(Cl)cc2s1 | . | . | -17% | . | . | .
